Compound activity deposited in PubChem by National Center for Advancing Translational Sciences (NCATS).
The list is not random: actives were taken first. Their share in the collection is about 1.3%.
RE007 growth inh: less growth of the S. pombe RE007 Vpr strain | S. pombe RE007 Vpr strain, BacTiter-Glo ATP luminescence, 24 h | Potency, µM (highest dose often 92.2 µM), inactives show at the highest dose activity change, negative = less growth, most hits filed as inhibitors | 0.21% of 360,000 active; active = well fitted falling curve with a large enough effect; inconclusive = small, poorly fitted or top-dose-only effect; inactive = no such curve, though single readings can be large or run the other way; also: nearly all actives have a fitted effect of over 50% in size
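Fission yeast RE007 carrying one integrated HIV-1 vpr copy, seeded at OD 0.01 in PMG+AL medium with 23 nL pinned compound. Grown 24 h at 30 degrees; viability read by BacTiter-Glo luminescence after 5 min.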
Vaccinia Venus: vaccinia inhibition (Venus reporter) | Vaccinia virus Venus reporter expression, fluorescence | Potency, µM (series often up to 36.5 µM), for inactives: at the top dose activity change, negative = inhibition, usual class: inhibitors | 0.46% of 330,000 active; calls by dose curve; tested in A549 cells; also: nearly all actives have a fitted effect of over 30% in size
TbPYK inhibitor: blocks Trypanosoma brucei pyruvate kinase; Q57TT1; TbPYK enzyme, Kinase-Glo Plus ATP luminescence, 45 min; 0.12% of 410,000 active; Potency, µM (top dose mostly 76.8 µM), without a hit: top-dose activity, negative = inhibition, usual class: inhibitors; also: nearly all actives have a fitted effect of over 50% in size
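Glycolytic pyruvate kinase of T. brucei was incubated with substrate, test compound and 130 uM ADP for 45 minutes at room temperature. Luminescent Kinase-Glo Plus signal was measured after 10 minutes.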
AMA1-RON2 inh: AMA1-RON2 (P. falciparum) interaction inhibition. 0.2% of 360,000 active. Potency, µM (titrated, usually from 58.2 µM), without a hit: top-dose activity change, negative = inhibition, actives largely listed as inhibitors. AlphaScreen AMA1-biotinylated RON2 peptide binding;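 also: 0% = vehicle wells and -100% = peptide control; nearly all actives have a fitted effect of over 45% in size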
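AMA1 (3D7) with his tag at 25 nM final met compounds first, then biotinylated RON2 peptide at 25 nM; detection used donor plus acceptor beads, 10 µg/mL apiece, read by AlphaScreen after 30 min at room temperature.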
LmPK inh: blocks Leishmania mexicana pyruvate kinase activity | Q27686 | 0.37% of 290,000 active | purified LmPK, Kinase-Glo ATP luminescence, 1 h | AID 1721 | Potency, µM (series often up to 57.5 µM), for the others: at the top dose activity change, negative = inhibition, usual class: inhibitors
Target sequence (Q27686 whole entry, looked up): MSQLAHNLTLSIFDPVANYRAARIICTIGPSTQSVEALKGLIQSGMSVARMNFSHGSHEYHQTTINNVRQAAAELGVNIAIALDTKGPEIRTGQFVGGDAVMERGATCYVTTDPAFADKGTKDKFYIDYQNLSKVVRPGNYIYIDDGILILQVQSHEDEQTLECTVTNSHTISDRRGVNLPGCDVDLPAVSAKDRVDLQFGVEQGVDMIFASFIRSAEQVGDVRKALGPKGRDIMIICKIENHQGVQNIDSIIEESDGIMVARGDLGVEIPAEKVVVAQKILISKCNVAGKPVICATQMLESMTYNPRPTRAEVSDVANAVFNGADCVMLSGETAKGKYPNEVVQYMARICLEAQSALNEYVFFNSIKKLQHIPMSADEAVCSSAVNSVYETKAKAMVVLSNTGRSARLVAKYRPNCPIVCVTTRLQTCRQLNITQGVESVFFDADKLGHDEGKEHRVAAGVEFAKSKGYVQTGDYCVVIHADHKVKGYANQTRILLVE
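ATP generated from ADP (0.1 mM) and PEP (0.5 mM) by 0.1 nM LmPK over 1 h at room temperature (pH 7.2 imidazole buffer) was detected by coupled luciferase luminescence. Values were normalized to uninhibited and no-enzyme wells.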
Vaccinia mCherry: vaccinia inhibition (mCherry reporter); Potency, µM (series often up to 36.5 µM), for the others: at the top dose activity change, negative = inhibition, actives largely listed as inhibitors; 0.63% of 310,000 active; Vaccinia virus mCherry reporter infection, fluorescence; calls by dose curve; tested in A549 cells; also: nearly all actives have a fitted effect of over 35% in size
Active calls of the source: *; i = inactive; ? = inconclusive; nt = not tested or not shown; ! = not active in a repeat; [ ] = another dose, or the depositor's remark. Unless noted, calls follow the shape of the dose curve; as a rule, active = well fitted curve in the direction sought with a large enough effect; inconclusive = small, poorly fitted or top-dose-only effect, or another doubt; inactive = no such curve, though single readings can be large; an effect the other way counts as inactive or inconclusive. Unless noted, % is scaled to controls: 0 for no effect and ±100 for the full control effect; potency is read from the fitted curve at half-maximal effect.

SMILES | RE007 growth inh | Vaccinia Venus | TbPYK inhibitor | AMA1-RON2 inh | LmPK inh | Vaccinia mCherry
Cc1cccc(N2C(=O)CC(N3CCC(c4nc5ccccc5[nH]4)CC3)C2=O)c1 (centres undefined) | 28µM* | nt | 0% | 19% | -10% | nt
O=S(c1ccccc1O)S(=O)c1ccccc1O (centres undefined) | 35µM* | -2% | 4.5µM* | 0% | nt | -9%
C=Cc1ccc(Cn2c(C(=O)O)c(CNCc3ccccc3)c3ccc(C)cc32)cc1 | nt | 13µM* | -4% | nt | nt | ?
CCCCNC(=O)c1ccc2nc(-c3cccs3)c(-c3cccs3)nc2c1 | nt | -4% | nt | nt | nt | 23%
Cc1[nH]n(-c2ccccc2)c(=O)c1C=Nc1cnc2ccccc2c1 | -25% | -7% | -4% | -5% | -4% | nt
CCc1ccc(CNCc2c(C(=O)O)n(Cc3ccc(C)cc3)c3cc(C)ccc23)cc1 | nt | ? | -10% | nt | nt | ?
C=CC(=O)Nc1cccc(Oc2cc(Cl)nc3[nH]ccc23)c1 | 22% | 1.6µM* | -3% | -16% | nt | ?
CC(/C=N/N1CCN(Cc2ccccc2)CC1)=C\c1ccccc1 | -26% | -2% | 4% | 13µM* | -1% | -19%
COc1cccc(C(=O)NCC2Cc3cccc(-c4nc(C)cnc4C)c3O2)c1OC (centres undefined) | nt | 50% | nt | nt | nt | 26%
CCOC(=O)[C@H](CCc1ccccc1)N[C@H]1CCCN2CCC[C@@H](C(=O)O)N2C1=O | nt | nt | 4% | nt | nt | nt
CC1CN(CC(=O)NCCc2ccncc2)Cc2ccccc2O1 (centres undefined) | nt | 2% | nt | nt | nt | -10%
CC(C)n1cnc2c(N(C)c3ccccc3)nc(N(CCN(C)C)Cc3ccccc3)nc21 | 21% | 13µM* | 3% | ? | 3% | ?
CSCC[C@H](NC(=O)[C@@H](Cc1ccc(O[S+](=O)([O-])O)cc1)NC(=O)[C@H](N)CC(=O)O)C(=O)NCC(=O)N[C@@H](Cc1c[nH]c2ccccc12)C(=O)N[C@H](CCSC)C(=O)N[C@H](CC(=O)O)C(=O)N[C@@H](Cc1ccccc1)C(N)=O | nt | nt | -6% | nt | nt | nt
Cc1ccc(C(=O)N(Cc2cc3cccc(C)c3nc2N2CCC(O)CC2)C2CC2)cc1 | nt | -23% | nt | nt | nt | -23%
Cc1cccc(N/C=C/C(=O)c2ccc(Cl)cc2)c1 | 10% | nt | -22% | 4% | -1% | nt
CCCn1nnc(NC(=S)NC(=O)CC)n1 | 5% | nt | 3% | 24% | 3% | nt
O=C(O)c1cccc(N2C(=O)C=CC2=O)c1 | 0% | -9% | ? | 1% | nt | -19%
O=C(/C=C/c1ccccc1)Nc1cccnc1Cl | -15% | -18% | 0% | -5% | -26% | -22%
NNc1nc(-c2ccccc2)cc(-c2ccccc2O)n1 | -3% | nt | -2% | 48% | 2% | nt
COc1cc(C(=O)Nc2ccc(C(=O)O)cc2)ccc1OC(C)=O | -12% | nt | -4% | -10% | 25µM* | nt
COC(=O)[C@@H]1CCCN1C(=O)c1c(OC)cc(=O)n2c1CCN(Cc1ccc3c(c1)OCCO3)CC2 | nt | -9% | nt | nt | nt | -7%
COc1cc(C)c(NC(C)C(=O)c2c(C)[nH]c3ccccc23)cc1OC (centres undefined) | nt | -16% | nt | nt | nt | -20%
Cc1nn(C)c(Cl)c1S(=O)(=O)N(Cc1ccco1)c1ncnc2nc[nH]c12 | nt | -17% | nt | nt | nt | -1%
Cc1cc(Nc2nc3ccccc3[nH]c2=O)n(-c2ccccc2)n1 | -16% | 8.9µM* | 2% | -10% | 0% | 7.1µM*
Cc1ncc2c(c1CNC(=O)c1cncs1)CCN(C(=O)c1csc(-c3cccs3)n1)C2 | nt | 11% | nt | nt | nt | -4%
SMILES | RE007 growth inh | Vaccinia Venus | TbPYK inhibitor | AMA1-RON2 inh | LmPK inh | Vaccinia mCherry
Cc1oc(-c2ccccc2NC(=O)C2CCCO2)nc1CNC(=O)c1cc(F)c(F)cc1F (centres undefined) | nt | -4% | nt | nt | nt | -13%
c1ccc(-c2cn3c(n2)-c2ccccc2C3)cc1 | ? | -26% | ? | -2% | 5.6µM* | -13%
CC(C)NC(=O)[C@@H]1C[C@@H](Sc2ccccn2)CN1C1CCN(C)CC1 | nt | -16% | nt | nt | nt | i
Cc1cc(C)c2ccc(N)nc2c1O | 28% | ? | 1% | 53% | -1% | 13µM*
CCOC(=O)c1c(NC(=O)C2C3CCC(O3)C2C(=O)O)sc(C)c1-c1ccc(C)cc1 (centres undefined) | 6% | 11µM* | -13% | -4% | 3% | nt
COc1ccccc1-c1ccnc(-n2ncc(C(=O)N[C@H]3CCCCNC3=O)c2C2CC2)n1 | nt | -22% | nt | nt | nt | -12%
CO[C@H]1C=CO[C@@]2(C)Oc3c(C)c(O)c4c(O)c(c5c(nc6cc(C)ccn65)c4c3C2=O)NC(=O)/C(C)=C\C=C[C@H](C)[C@H](O)[C@@H](C)[C@@H](O)[C@@H](C)[C@H](OC(C)=O)[C@@H]1C | nt | -27% | nt | nt | nt | -5%
NC(=S)NNc1cc(Cl)cc(Cl)c1 | 8.9µM* | -8% | 1% | 58% | -4% | -6%
COc1ccc([N+](=O)[O-])cc1NCc1cccc([N+](=O)[O-])c1 | -5% | 10µM* | 1% | -12% | 5% | ?
O=C1c2ccccc2C(=O)N1CCSc1n[nH]c(=S)s1 | -7% | ? | 28µM* | 30% | 17% | ?
CC(=C/c1ccccc1)/C=N/N1CCN(Cc2ccc(C)cc2)CC1 | 5% | -9% | 2% | -27% | -6% | i
CC1CN(c2ccc([N+](=O)[O-])c(NCCOc3ccccc3)c2)CCN1 (centres undefined) | -6% | 11µM* | -7% | -28% | 1% | ?
Cc1cc(C)n(-c2ccc(C(=O)NCC3Cc4cc(-c5cnccn5)ccc4O3)cc2)n1 (centres undefined) | nt | -7% | nt | nt | nt | -8%
CCN1c2ccccc2N(C)C1(C)c1ccccc1 (centres undefined) | ? | 27% | ? | 32µM* | ? | 97%
O=C1c2ccccc2C(=O)c2c1cccc2N1CCCC1 | nt | -1% | -17% | 13µM* | -13% | i
Cc1ccc(-n2c(-c3ccc(Cl)cc3)n[nH]c2=S)c(C)c1 | 16% | nt | 5µM* | 76% | 20µM* | nt
Cc1nc(C)n(CC(=O)NCC2Cc3cc(-c4cccc(OC(F)(F)F)c4)ccc3O2)n1 (centres undefined) | nt | -6% | nt | nt | nt | -2%
CC(=O)N1CCN(c2csc3ccc(Br)cc3c2=O)CC1 | nt | -10% | 0% | nt | nt | 1%
Cc1cc(C(=O)Nc2cccc(-c3nc(CNC(=O)c4ccc[n+]([O-])c4)c(C)o3)c2)c(C)o1 | nt | 4% | nt | nt | nt | -4%
CC(C)n1cnc2c(Nc3ccc(F)c(Cl)c3)nc(NCCO)nc21 | -6% | ? | -7% | -12% | 6% | 10µM*
O=C1C=CC(=O)N1c1ccc(OC(F)F)cc1 | 2.8µM* | -21% | 11µM* | 0% | 3% | i
CN1c2ccsc2/C(=N/Nc2ccccc2)CS1(=O)=O | 45µM* | -10% | -13% | -25% | -1% | -23%
Cc1ccc(C)c(NNC(N)=S)c1 | ? | -5% | -4% | 19% | 5% | 5%
